Experimental data published in PubChem BioAssay.
Entries with a potency or affinity are not part of this list. Results filed as inconclusive are left out. Calls of active or inactive are those of the source.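 The calls were made as follows: active = fitted half-maximal concentration for viability loss no higher than twice the top valid dose, in every repeat run; inconclusive = repeat runs disagree, flat partial loss, or poor curve fit; inactive = the rest.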

Assay: cytotoxicity in IOSE-T80 ovarian epithelial cells, dose response, selectivity assay for PAX8 inhibitor project, cell-based, cherry-pick (AID 687032);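 also: cells exposed to compound for 96 h before reading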
Details: CellTiterGlo ATP luminescence, 96 h; series mostly up to 35 µM

Compound	outcome
COc1cccc(/C=C2\SC(=S)N(CCC(=O)NCCc3ccc(O)cc3)C2=O)c1	inactive
FC(F)(F)c1nnc2c(Sc3ccccc3)nc3ccc(Cl)cc3n12	inactive
O=C(Nc1cccc(NC(=O)c2ccc([N+](=O)[O-])o2)c1)c1ccco1	inactive
Cc1ccc(NC(=O)c2ccc([N+](=O)[O-])s2)cc1S(=O)(=O)N1CCOCC1	inactive
C[C@@H]1CCCCO[C@@H](CN(C)Cc2ccc3c(c2)OCO3)[C@H](C)CN([C@@H](C)CO)C(=O)c2cc(NC(=O)Nc3ccc(C(F)(F)F)cc3)ccc2O1	inactive
COc1ccc(Br)cc1/C=C/C(=O)c1ccc(NC(C)=O)cc1	inactive
O=C(CCCN1C(=O)/C(=C/c2cccc(Br)c2)SC1=S)Nc1cccnc1	inactive
C[C@H](CO)N1C[C@H](C)[C@@H](CN(C)Cc2ccncc2)Oc2ccc(NC(=O)Nc3ccc(C(F)(F)F)cc3)cc2CC1=O	inactive
COc1ccc(O)c(/C=N/NC(=O)c2ccc(N3CCCC3=O)cc2)c1	inactive
CCCCn1cnc2c(c(-c3ccccc3)c(-c3ccccc3)n2Cc2ccco2)c1=N	inactive
COc1cc(/C=N/NC(=O)c2ccc(CN3C(=O)c4cccc5cccc3c45)cc2)cc(OC)c1O	inactive
COc1ccccc1C(=O)Nc1nc2ccccc2s1	inactive
CC(=O)OC(C)(C)/C=C/C(=O)[C@](C)(O)C1[C@H](O)C[C@@]2(C)C3CC=C4C(C=C(O[C@@H]5O[C@H](CO)[C@@H](O)[C@H](O)[C@H]5O)C(=O)C4(C)C)[C@]3(C)C(=O)C[C@]12C (stereo partly drawn)	inactive
